The full list was thinned out, with hits kept by preference.
Tb PYK inh – T. brucei pyruvate kinase inhibition; Q57TT1; TbPYK enzyme, Kinase-Glo Plus ATP luminescence, 45 min; Potency, µM (doses to about 76.8 µM), actives largely listed as inhibitors; actives 0.12% (n = 410,000); AID 624173; further: nearly all actives have a fitted effect of over 50% in size
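Luminescence from Kinase-Glo Plus, added after a 45-minute room-temperature reaction, served as the end-point read-out. The enzyme and substrate were preincubated with compound before ADP (130 uM final) initiated turnover. Concentration-effect curves came from normalized qHTS data.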
Cycloheximide cs – affects cycloheximide protein synthesis inhibition readout, counter-screen | cell reporter, cycloheximide protein synthesis inhibition counterscreen | max response, % | actives 12% (n = 300,000) | AID 2314; in the data active means max response mostly above about 13%, no sharp cut-off; inactive means mostly below about 14%; further: read at 38.3 µM for the half of the compounds with a filed dose
LmPK inhibitor – inhibitors of Leishmania mexicana pyruvate kinase. Q27686. purified LmPK, Kinase-Glo ATP luminescence, 1 h. Potency, µM (doses to about 57.5 µM), most hits filed as inhibitors. actives 0.37% (n = 290,000). AID 1721
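In 50 mM imidazole pH 7.2 with 7 mM MgCl2, LmPK (0.1 nM) turned over PEP (0.5 mM) and ADP (0.1 mM) for 1 h at room temperature. Luciferase read-out of ATP.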
Sm TGR inh – inhibitors of Schistosoma mansoni thioredoxin glutathione reductase; Q962Y6; purified TGR, DTNB reduction, TNB absorbance 405 nm; Potency, µM (top dose mostly 114 µM), actives largely listed as inhibitors; actives 3% (n = 360,000); further: nearly all actives have a fitted effect of over 60% in size
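TGR 20 nM + NADPH 100 uM (dispensed conc.), cpd preinc 15 min RT; start with NADPH (500 uM addition) then DTNB (15 mM addition). Kinetic TNB absorbance, 405 nm filter. Four-parameter Hill fit across titration.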
Giardia FBPA inh – Giardia lamblia aldolase inhibition; Potency, µM (doses to about 59.6 µM), actives largely listed as inhibitors; actives 0.71% (n = 290,000); AID 2451; A8B2U2; purified Giardia FBPA; further: nearly all actives have a fitted effect of over 55% in size
Target sequence (A8B2U2 whole entry, looked up): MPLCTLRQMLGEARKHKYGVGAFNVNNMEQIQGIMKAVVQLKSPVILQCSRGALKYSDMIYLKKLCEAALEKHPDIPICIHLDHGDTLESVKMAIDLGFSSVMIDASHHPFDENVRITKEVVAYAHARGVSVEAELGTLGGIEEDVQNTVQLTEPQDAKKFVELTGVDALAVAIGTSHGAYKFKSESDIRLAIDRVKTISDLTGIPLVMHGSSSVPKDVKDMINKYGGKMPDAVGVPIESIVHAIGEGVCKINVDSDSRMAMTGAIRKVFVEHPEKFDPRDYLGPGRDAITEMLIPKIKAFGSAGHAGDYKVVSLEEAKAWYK
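40 nM FBPA preincubated 10 min at RT with compound (up to 57.5 uM final), then substrate plus GAPDH/TPI/NAD/arsenate coupling and diaphorase/resazurin added. Fluorescence read after 20 min at RT, 525/598 nm.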
Shiga inhibitor – blocks Shiga toxin action in Vero cells. Vero cells, Shiga toxin protein synthesis inhibition reporter. inhibition, % at 38.7 µM. actives 9.2% (n = 290,000); in the data active means inhibition mostly above about 28%, no sharp cut-off; inactive means mostly below about 43%
Large screens that a line does not name were inactive. Unless noted, the call rests on the fitted dose curve; in most records, active means well fitted curve in the direction sought with a large enough effect; inconclusive means small, poorly fitted or top-dose-only effect, or another doubt; inactive means no such curve, though single readings can be large; an effect the other way counts as inactive or inconclusive.

Cc1ccc(Nc2nc3ccccc3s2)c(C)c1	Cycloheximide cs 47, Shiga inhibitor 94
O=C(c1cnc2ccc3ccccc3c2c1)c1cc(F)ccc1O	Cycloheximide cs 46, Shiga inhibitor 69
CCOC(=O)c1ccc(NC(=O)N2CCN(CCc3ccccc3)CC2)cc1	Cycloheximide cs 20.1
CC(=O)c1c(C)[nH]c(C(=O)CSc2nc3ccc(C)cc3[nH]2)c1C	Giardia FBPA inh inconclusive
Cc1ccc(-c2onc(C)c2C)cc1S(=O)(=O)NCc1cccs1	none (no result: Cycloheximide cs, LmPK inhibitor, Giardia FBPA inh, Shiga inhibitor)
CC1OC(Nc2ccc(N=Nc3ccccc3)cc2)C(O)C(O)C1O (stereo not drawn)	Cycloheximide cs 36.7, Shiga inhibitor 118.3
CN1C=CC(=C2C(=O)c3ccccc3C2=O)C=C1	Cycloheximide cs 38 (no result: Tb PYK inh)
COc1cccc(NC(=O)CN(C)S(=O)(=O)c2ccc3nc(C)sc3c2)c1	none (no result: Cycloheximide cs, LmPK inhibitor, Giardia FBPA inh, Shiga inhibitor)
CCc1cccc(C)c1NC(=O)CN1C(=O)C2(SCC(=O)N2c2cccc(F)c2)c2ccccc21 (stereo not drawn)	none (no result: Cycloheximide cs, LmPK inhibitor, Giardia FBPA inh, Shiga inhibitor)
NC(=O)c1c(NC(=O)c2ccc([N+](=O)[O-])o2)sc2c1CCCC2	none
COc1ccccc1C(c1c(O)cc(C)n(Cc2ccco2)c1=O)N1CCCCC1 (stereo not drawn)	Sm TGR inh 7.08µM (no result: Cycloheximide cs, LmPK inhibitor, Giardia FBPA inh, Shiga inhibitor)
S=C(NCCc1ccccc1)N/N=C/c1ccccc1Cl	Cycloheximide cs 11
COCCNC(=O)[C@H](C)/C=C/C(NC(=O)OCc1ccccc1)c1ccc(C(=O)OC)cc1 (stereo partly drawn)	none (no result: Tb PYK inh, Cycloheximide cs, LmPK inhibitor, Sm TGR inh, Shiga inhibitor)
Cc1c(C(=O)O)cnc2cc(-c3ccc(Cl)cc3)nn12	Cycloheximide cs 16
COc1ccc(OCc2cc(C(=O)NC(C)c3nc(C)cs3)no2)c(Cl)c1 (stereo not drawn)	none (no result: Cycloheximide cs, LmPK inhibitor, Sm TGR inh, Giardia FBPA inh, Shiga inhibitor)
O=C(NCCCc1ccccc1)c1cncc(Br)c1	Cycloheximide cs 20
Cc1ncc(CC(=O)n2cc(C(=O)c3cc(F)ccc3O)cn2)s1	Cycloheximide cs 34, Shiga inhibitor 45
COCCn1c(C)cc(O)c(C(c2ccccc2Cl)N2CCCCC2)c1=O (stereo not drawn)	Sm TGR inh 28.2µM (no result: Cycloheximide cs, LmPK inhibitor, Giardia FBPA inh, Shiga inhibitor)
CCCCc1ccc(NC(=O)CC(C)(C)C)cc1	Cycloheximide cs 144.0, Shiga inhibitor 164.2
COc1ccc(OC)c(N2C(=O)/C(=C/c3ccco3)C(=O)NC2=S)c1	Tb PYK inh inconclusive, Sm TGR inh 32µM, Giardia FBPA inh inconclusive
COC(=O)COc1ccc(S(=O)(=O)Nc2cc(OC)ccc2OC)cc1	none (no result: Tb PYK inh)
Cc1oc(-c2cccs2)nc1CS(=O)CC(=O)NCc1ccc2c(c1)OCO2 (stereo not drawn)	Sm TGR inh 40µM
Cc1ccc2nc(-c3ccc(NC(=O)COCC(=O)O)cc3)sc2c1	Cycloheximide cs 55.9, Shiga inhibitor 49.8
COc1ccccc1C1/C(=C(\O)c2ccc3c(c2)OCCO3)C(=O)C(=O)N1CCCn1ccnc1 (stereo not drawn)	Cycloheximide cs 32, Shiga inhibitor 72
c1ccc(SCc2cn(C[C@H]3CC[C@@H]([C@@H]4CC[C@H](Cn5cc(CSc6ccccc6)nn5)O4)O3)nn2)cc1	none
COc1ccc(Cn2c(=S)[nH]c3cc(OC)c(OC)cc3c2=O)cc1	Cycloheximide cs 31
O=C(Nc1ccon1)Nc1cccc(Cl)c1Cl	Cycloheximide cs 9.6
Cc1ccc(C(=O)Nc2ccc3cn[nH]c3c2)cc1S(=O)(=O)N1CCCCC1	Cycloheximide cs 38, Shiga inhibitor 76
COc1cccc(C(=O)N2CCN(Cc3ccccc3C(F)(F)F)CC2)c1	Giardia FBPA inh inconclusive
COc1ccc(C(=O)Nc2ccccc2)cc1S(=O)(=O)NCc1ccco1	Sm TGR inh 45µM
CCCCN(CCCC)Cc1cc(=O)oc2cc(C)cc(C)c12	none (no result: Cycloheximide cs, LmPK inhibitor, Sm TGR inh, Giardia FBPA inh, Shiga inhibitor)
COc1ccc(-n2cc(C(=O)c3ccccc3O)cn2)cc1	none
OC1CCCN(Cc2ccc3c(c2)Cc2ccccc2-3)C1 (stereo not drawn)	Cycloheximide cs 16
O=C(NCCC1=CCCCC1)c1ccc2c(=O)n3nc(Nc4ccccc4)sc3nc2c1	none (no result: Cycloheximide cs, LmPK inhibitor, Giardia FBPA inh, Shiga inhibitor)
COc1cc(/C=N/n2cnnc2)ccc1OCc1ccccc1	Cycloheximide cs 22 (no result: Giardia FBPA inh)
CC(C)=CCCN1CCC(NC(=O)C(O)(c2ccccc2)C2CCCC2)CC1 (stereo not drawn)	none (no result: Tb PYK inh, LmPK inhibitor, Sm TGR inh)
O=C(Nc1ccc(S(=O)(=O)N2CCCCCC2)cc1)c1[nH]ncc1[N+](=O)[O-]	Cycloheximide cs 28, Shiga inhibitor 56 (no result: Tb PYK inh, Giardia FBPA inh)
Cn1c(CCNC(=O)c2ccco2)nc2cc(NC(=O)NC3CCCCC3)ccc21	none
Clc1cccc(-c2ccc(C3Nc4cccc5cccc(c45)N3)o2)c1	none (no result: Cycloheximide cs, LmPK inhibitor, Sm TGR inh, Giardia FBPA inh, Shiga inhibitor)
Cc1cc2ccccc2c(=O)n1CC(=O)Nc1ccc2c(c1)OCCO2	none
Cn1cc(S(=O)(=O)c2ccc(Cl)cc2)c(=O)c2cc(F)c(N3CCCC3)cc21	none (no result: Cycloheximide cs, LmPK inhibitor, Giardia FBPA inh, Shiga inhibitor)

Bioassay records deposited in PubChem by National Center for Advancing Translational Sciences (NCATS).
